Experimental data as given in PubChem BioAssay AID1159580 (chemical genetic matrix, 2015).
The whole screen tested about 5,500 compounds, of which about 2,000 (36%) were called active. Inconclusive results (about 18%) are left out. No stated cut-off is given here; in the data, active means normalized growth mostly below about 0.91 (no sharp cut-off); inconclusive means no clear call, values can overlap the other calls; inactive means mostly above about 0.92. This is one part of the list.

Assay: chemical genetic growth profiling, strain panel (AID 1159580);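 further: tested at 20 µM; growth read once vehicle control cultures reached saturation at 30 °C; 1 = growth at the plate median or of vehicle wells; lower values mean less growth of the strain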
Settings: growth OD
[1] = S. cerevisiae deletion strains, locus YDL101C, strain DUN1, hits give low values
[2] = S. cerevisiae deletion strains, locus YHR030C, strain SLT2, hits give low values
[3] = S. cerevisiae deletion strains, locus YAL013W, strain DEP1, hits give low values
[4] = S. cerevisiae deletion strains, locus YBR229C, strain ROT2, hits give low values
[5] = S. cerevisiae deletion strains, locus YDR150W, strain NUM1, hits give low values
[6] = S. cerevisiae deletion strains, locus YEL061C, strain CIN8, hits give low values
[7] = S. cerevisiae deletion strains, locus YGR078C, strain PAC10, hits give low values
[8] = S. cerevisiae deletion strains, locus YHR087W, strain rtc3, hits give low values
[9] = S. cerevisiae deletion strains, locus YJR043C, strain POL32, hits give low values
[10] = S. cerevisiae deletion strains, locus YJR075W, strain HOC1, hits give low values
[11] = S. cerevisiae deletion strains, locus YLR039C, strain RIC1, hits give low values
[12] = S. cerevisiae deletion strains, locus YLR058C, strain SHM2 (second series), hits give low values
[13] = S. cerevisiae deletion strains, locus YLR085C, strain ARP6, hits give low values
[14] = S. cerevisiae deletion strains, locus YLR262C, strain YPT6, hits give low values
[15] = S. cerevisiae deletion strains, locus YML094W, strain GIM5, hits give low values
[16] = S. cerevisiae deletion strains, locus YMR219W, strain ESC1, hits give low values
[17] = S. cerevisiae deletion strains, locus YMR263W, strain SAP30, hits give low values
[18] = S. cerevisiae deletion strains, locus YMR307W, strain GAS1, hits give low values
[19] = S. cerevisiae deletion strains, locus YNL153C, strain GIM3, hits give low values
[20] = S. cerevisiae deletion strains, locus YNL298W, strain CLA4 (second series), hits give low values
[21] = S. cerevisiae deletion strains, locus YNL322C, strain KRE1, hits give low values
[22] = S. cerevisiae deletion strains, locus YNR030W, strain Alg12, hits give low values
[23] = S. cerevisiae deletion strains, locus YPL055C, strain LGE1, hits give low values
[24] = S. cerevisiae deletion strains, locus YPL241C, strain CIN2, hits give low values
[25] = S. cerevisiae deletion strains, locus YPR135W, strain CTF4, hits give low values
[26] = S. cerevisiae strains, strain wild type, hits give low values

Measured: normalized growth

CC(C)(C)C1=C(C#N)C(c2c(Cl)cccc2Cl)C(C#N)=C(N)O1 (stereo not given)
inactive: S. cerevisiae deletion strains, locus YAR019C, strain CDC15, hits give low values 0.987 | S. cerevisiae deletion strains, locus YBL105C, strain PKC1, hits give low values 0.99 | S. cerevisiae deletion strains, locus YBR135W, strain CKS1, hits give low values 0.992 | S. cerevisiae deletion strains, locus YBR136W, strain MEC1, hits give low values 0.989 | S. cerevisiae deletion strains, locus YBR160W, strain CDC28, hits give low values 0.996 | S. cerevisiae deletion strains, locus YDL017W, strain CDC7, hits give low values 0.99 | S. cerevisiae deletion strains, locus YDL028C, strain MPS1, hits give low values 0.997 | [1] 0.979 | S. cerevisiae deletion strains, locus YDL108W, strain KIN28, hits give low values 0.992 | S. cerevisiae deletion strains, locus YDL132W, strain cdc53, hits give low values 0.978 | S. cerevisiae deletion strains, locus YDL214C, strain PRR2, hits give low values 0.987 | S. cerevisiae deletion strains, locus YDR052C, strain DBF4, hits give low values 0.997 | S. cerevisiae deletion strains, locus YDR054C, strain cdc34, hits give low values 0.976 | S. cerevisiae deletion strains, locus YDR226W, strain ADK1, hits give low values 0.979 | S. cerevisiae deletion strains, locus YDR477W, strain SNF1, hits give low values 0.995 | S. cerevisiae deletion strains, locus YER123W, strain YCK3, hits give low values 0.996 | S. cerevisiae deletion strains, locus YER133W, strain GLC7, hits give low values 0.984 | S. cerevisiae deletion strains, locus YFL009W, strain cdc4, hits give low values 0.98 | S. cerevisiae deletion strains, locus YFL029C, strain CAK1, hits give low values 0.983 | S. cerevisiae deletion strains, locus YFR003C, strain YPI1, hits give low values 0.992 | S. cerevisiae deletion strains, locus YFR019W, strain FAB1, hits give low values 1 | S. cerevisiae deletion strains, locus YFR028C, strain CDC14, hits give low values 0.978 | S. cerevisiae deletion strains, locus YGR040W, strain KSS1, hits give low values 0.991 | S. cerevisiae deletion strains, locus YGR052W, strain FMP48, hits give low values 1.01 | S. cerevisiae deletion strains, locus YGR092W, strain DBF2, hits give low values 0.98 | [2] 0.983 | S. cerevisiae deletion strains, locus YHR079C, strain IRE1, hits give low values 0.891 | S. cerevisiae deletion strains, locus YHR082C, strain KSP1, hits give low values 1.09 | S. cerevisiae deletion strains, locus YHR205W, strain SCH9, hits give low values 0.913 | S. cerevisiae deletion strains, locus YIL147C, strain SLN1, hits give low values 0.993 | S. cerevisiae deletion strains, locus YJL095W, strain BCK1, hits give low values 0.894 | S. cerevisiae deletion strains, locus YJL128C, strain PBS2, hits give low values 0.925 | S. cerevisiae deletion strains, locus YJL157C, strain FAR1, hits give low values 1.01 | S. cerevisiae deletion strains, locus YJR016C, strain ILV3, hits give low values 0.984 | S. cerevisiae deletion strains, locus YJR066W, strain TOR1 (second series), hits give low values 0.983 | S. cerevisiae deletion strains, locus YJR066W, strain TOR1, hits give low values 1.1 | S. cerevisiae deletion strains, locus YKL048C, strain ELM1, hits give low values 0.922 | S. cerevisiae deletion strains, locus YKL067W, strain YNK1, hits give low values 0.988 | S. cerevisiae deletion strains, locus YKL101W, strain HSL1, hits give low values 0.961 | S. cerevisiae deletion strains, locus YKL193C, strain SDS22, hits give low values 0.989 | S. cerevisiae deletion strains, locus YKL203C, strain TOR2, hits give low values 1.07 | S. cerevisiae deletion strains, locus YLR113W, strain HOG1, hits give low values 0.885 | S. cerevisiae deletion strains, locus YLR133W, strain CKI1, hits give low values 1.02 | S. cerevisiae deletion strains, locus YLR403W, strain SFP1, hits give low values 0.944 | S. cerevisiae deletion strains, locus YML070W, strain DAK1, hits give low values 0.992 | S. cerevisiae deletion strains, locus YMR001C, strain CDC5, hits give low values 0.995 | S. cerevisiae deletion strains, locus YMR205C, strain PFK2 (second series), hits give low values 0.993 | S. cerevisiae deletion strains, locus YMR277W, strain FCP1, hits give low values 0.997 | S. cerevisiae deletion strains, locus YNL006W, strain LST8, hits give low values 0.975 | S. cerevisiae deletion strains, locus YNL020C, strain ARK1, hits give low values 1 | S. cerevisiae deletion strains, locus YNL161W, strain CBK1, hits give low values 0.982 | S. cerevisiae deletion strains, locus YNL183C, strain NPR1, hits give low values 1.06 | S. cerevisiae deletion strains, locus YNL207W, strain RIO2, hits give low values 0.986 | S. cerevisiae deletion strains, locus YNL222W, strain SSU72, hits give low values 0.989 | S. cerevisiae deletion strains, locus YNL307C, strain MCK1 (second series), hits give low values 1 | S. cerevisiae deletion strains, locus YOL078W, strain AVO1, hits give low values 0.994 | S. cerevisiae deletion strains, locus YOL136C, strain PFK27, hits give low values 1 | S. cerevisiae deletion strains, locus YOR061W, strain CKA2, hits give low values 1.01 | S. cerevisiae deletion strains, locus YOR119C, strain RIO1, hits give low values 1.04 | S. cerevisiae deletion strains, locus YOR231W, strain MKK1, hits give low values 1.02 | S. cerevisiae deletion strains, locus YOR329C, strain SCD5, hits give low values 0.993 | S. cerevisiae deletion strains, locus YPL031C, strain PHO85, hits give low values 0.992 | S. cerevisiae deletion strains, locus YPL153C, strain RAD53, hits give low values 1 | S. cerevisiae deletion strains, locus YPL204W, strain HRR25, hits give low values 1 | S. cerevisiae deletion strains, locus YPL209C, strain IPL1, hits give low values 0.993 | S. cerevisiae deletion strains, locus YPL256C, strain CLN2, hits give low values 0.94 | S. cerevisiae deletion strains, locus YPR025C, strain CCL1, hits give low values 0.992 | S. cerevisiae deletion strains, locus YPR106W, strain ISR1, hits give low values 0.981 | S. cerevisiae deletion strains, locus YPR111W, strain DBF20, hits give low values 0.966 | S. cerevisiae deletion strains, strain NNK1, hits give low values 0.963 | S. cerevisiae deletion strains, strain TSCII, hits give low values 0.991

CC(C)(C)NC(=S)NC1CCN(Cc2ccccc2)CC1
inactive: [3] 1.06 | [4] 0.997 | S. cerevisiae deletion strains, locus YCL061C, strain MRC1, hits give low values 1.03 | [1] 1.01 | S. cerevisiae deletion strains, locus YDL134C, strain PPH21, hits give low values 0.994 | [5] 0.969 | [6] 1.02 | [7] 1.01 | [2] 1.06 | [8] 0.986 | [9] 0.995 | [10] 0.994 | [11] 0.994 | [12] 0.983 | [13] 1.03 | [14] 0.985 | [15] 1.02 | [16] 1.01 | [17] 0.992 | [18] 0.987 | [19] 1.01 | [20] 1.01 | [21] 0.995 | [22] 1.03 | [23] 0.986 | [24] 1 | [25] 1.16 | [26] 0.981

c1ccc(CN2CCC3(CCCc4ccccc43)CC2)cc1
active: S. cerevisiae deletion strains, locus YCL061C, strain MRC1 (second series), hits give low values 0.938 | S. cerevisiae deletion strains, locus YDR363W, strain ESC2, hits give low values 0.805 | [23] 0.854
inactive: S. cerevisiae deletion strains, locus YAL040C, strain CLN3, hits give low values 1.02 | S. cerevisiae deletion strains, locus YER002W, strain NOP16, hits give low values 0.975 | [7] 0.976 | [18] 1 | [19] 0.817 | S. cerevisiae deletion strains, locus YNL175C, strain NOP13, hits give low values 0.993 | S. cerevisiae deletion strains, locus YNL197C, strain WHI3, hits give low values 0.983 | S. cerevisiae deletion strains, locus YNL224C, strain SQS1, hits give low values 1.01 | S. cerevisiae deletion strains, locus YOR083W, strain WHI5 (second series), hits give low values 0.874 | [24] 0.955

O=C1NC2(CCN(Cc3ccccc3)CC2)Oc2ccccc21
inactive: [3] 0.999 | [4] 0.993 | [1] 0.949 | [5] 0.993 | [6] 1.02 | [7] 0.98 | S. cerevisiae deletion strains, locus YGR229C, strain SMI1, hits give low values 0.995 | [2] 1.04 | [8] 0.968 | [9] 1 | [10] 0.985 | S. cerevisiae deletion strains, locus YKL190W, strain CNB1, hits give low values 0.988 | [11] 0.984 | [12] 0.972 | [13] 1.14 | [14] 0.992 | [15] 1 | [16] 0.995 | [17] 1.03 | [19] 0.997 | [20] 0.955 | [21] 0.997 | [22] 0.975 | S. cerevisiae deletion strains, locus YOL006C, strain TOP1, hits give low values 0.918 | [23] 0.997 | [24] 1.1 | [25] 0.834 | [26] 0.983
